Assay outcomes from PubChem.
Shown are actives, neighbours in structure and some others; about 2.2% of the full set was active somewhere.
Pin1 inhibitor = blocks the human prolyl isomerase Pin1; Potency, µM (highest dose often 115 µM), actives largely listed as inhibitors; Q13526; Pin1 FP peptide displacement, HiFluor488, 10 min; actives 0.009% (n = 390,000); AID 504891; active = well fitted inhibition curve with a large enough effect in the polarisation, with a control signal flat, not every such curve was filed as active; inconclusive = small, poorly fitted or top-dose-only effect, or effect the other way, or a change in a side signal; inactive = no such curve, though single readings can be large or run the other way; the % refers to the polarisation
Target sequence (Q13526 whole entry, looked up): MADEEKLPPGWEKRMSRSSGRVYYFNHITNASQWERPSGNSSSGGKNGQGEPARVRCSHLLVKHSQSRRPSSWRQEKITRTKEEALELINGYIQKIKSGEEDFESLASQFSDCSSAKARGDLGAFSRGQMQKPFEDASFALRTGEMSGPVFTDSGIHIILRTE
A549 tox = counter-screen for Nrf2 inhibitors: cytotoxicity in A549 cells; actives 0.16% (n = 390,000); Potency, µM (highest dose often 46 µM), hits mostly inhibitors; AID 504648; A549 ARE-Fluc cells, CellTiter-Fluor viability, 18-24 h
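A549 ARE_Fluc cells in 5% FBS OPTI-MEM were exposed to compounds in concentration-response for 18-24 h at 37 deg C. Viability was read by CellTiter-Fluor fluorescence (Ex 405/Em 525) after 30 min, before the luciferase read.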
Nrf2 activator = activates Nrf2 signaling; actives 0.31% (n = 410,000); Potency, µM (titrated, usually from 46.1 µM), usual class: activators; AID 624171; AREc32 ARE-luciferase reporter (MCF7-derived line), luminescence, 24 h; also: nearly all actives have a fitted effect of over 65% in size
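Steps: seed AREc32_Fluc cells (1000/well, 5% FBS OPTI-MEM); incubate overnight at 37 deg C; add 23 nL compound; incubate 24 hr; add Steady-Glo; hold 30 min RT; read luminescence.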
Nrf2 block = inhibitors of Nrf2 signaling; A549 ARE-Fluc reporter, luciferase luminescence, 18-24 h; AID 504444; actives 2.1% (n = 360,000); Potency, µM (series often up to 46 µM), actives largely listed as inhibitors; also: nearly all actives have a fitted effect of over 60% in size
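Quantitative HTS in A549 cells stably bearing an antioxidant response element-firefly luciferase construct. Inhibition of Nrf2-driven transcription was scored by luminescence after 18-24 h of compound exposure at 37 °C.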
Of the large screens only hits and unclear results are named; the others gave an inactive call; ! = a repeat was not active. Unless noted, calls follow the shape of the dose curve; as a rule, active = well fitted curve in the direction sought with a large enough effect; inconclusive = small, poorly fitted or top-dose-only effect, or another doubt; inactive = no such curve, though single readings can be large; an effect the other way counts as inactive or inconclusive.

Cc1csc(CNc2ncnc3cc(-c4ccc5c(c4)OCO5)ccc23)n1	none (no result: Nrf2 activator)
COc1ccc(NC(=O)C2CCCN(S(=O)(=O)c3cccnc3)C2)cc1OC (stereo not given)	none
CC(=O)Nc1ccc(C=NNc2nnc(NN=Cc3ccc(NC(C)=O)cc3)c3ccccc23)cc1	Nrf2 block 18µM
CC1(C)CC(=O)c2cc(-c3nc(-c4ccc(F)cc4)cs3)c(=O)[nH]c2C1	none
COC(=O)c1cc(=O)n(CCc2ccc(OC)c(OC)c2)c(=Nc2ccc(F)c(Cl)c2)s1	A549 tox inconclusive, Nrf2 block 23µM
COc1ccccc1NC(=O)C1CCC(CNS(=O)(=O)c2ccc3c(c2)CC(C)N3C(C)=O)CC1 (stereo not given)	Pin1 inhibitor inconclusive, Nrf2 block 18µM
Cc1ccc(/C=C/C(=O)OCC(=O)NC(C)c2ccccc2)o1 (stereo not given)	none
COc1ccc(OC)c(CNc2ncnc3c2nc2n3CCCC2)c1	Pin1 inhibitor inconclusive, Nrf2 block inconclusive
COc1ccc(/C=C/C(=O)O)cc1S(=O)(=O)NCc1ccco1	none
COc1ccccc1NC(=O)Nc1nc(CC(=O)N2CCN(c3ccccc3)CC2)cs1	Nrf2 block 7.31µM
CCc1nn(CC(=O)NCC(C)c2ccccc2)c(=O)c2cc3c(OC)cccc3n12 (stereo not given)	none
O=C(Nc1cc(Cl)ccc1O)c1cc(-c2ccco2)on1	Nrf2 activator 6.3µM
Cn1cnc2c(NCc3ccccc3)nc(Cl)nc21	none (no result: Nrf2 activator)
Cc1cc2c(cc1S(=O)(=O)N1CCc3ccccc31)NC(=O)CO2	Pin1 inhibitor inconclusive, A549 tox inconclusive, Nrf2 block 23µM
CNC(=O)[C@H]1O[C@@H](n2cnc3c(NCc4cccc(I)c4)nc(Cl)nc32)[C@H](O)[C@@H]1O	Pin1 inhibitor inconclusive, Nrf2 block 18µM
CCOc1ccccc1NC(=O)CSc1nc2c(c(=O)[nH]1)CCC2	Nrf2 block inconclusive
CCCCNC(=O)CCCn1c(=O)c2ccccc2n(Cc2ccccc2C)c1=O	none
CCOc1ccc(OCC)c(NS(=O)(=O)c2c(C)[nH]c(=O)[nH]c2=O)c1	none (no result: Nrf2 block)
CC(=O)c1ccc(OCC(O)COc2ccc(C(C)=O)cc2)cc1	none
Cn1nc(-c2ccccn2)nc2c(=O)n(C)c(=O)nc1-2	A549 tox 3.3µM, Nrf2 block 3.7µM (no result: Pin1 inhibitor)
Cc1ccc(C)c(S(=O)(=O)Nc2ccccc2C(=O)Nc2ccccc2N2CCOCC2)c1	Nrf2 block 23µM
Cc1ccc(S(=O)(=O)N(C)C)cc1NC(=O)C(C)NC(C)c1cccs1 (stereo not given)	Nrf2 block inconclusive
CC(=O)c1ccc(-c2cc([C@H]3[C@H]4C=CC[C@@H](C)[C@@H]4C(=O)N3Cc3ccccc3)ccc2F)cc1	Nrf2 block 21µM
COc1ccc(C(=O)NC(=O)Nc2cc(C)ccn2)cc1	Nrf2 block 7.3µM
Cc1cc(Nc2cccc(Cl)c2)c2ccccc2n1	A549 tox inconclusive, Nrf2 block 20.6µM
COc1ccc(CC2(CO)CCN(S(=O)(=O)c3c(C)nn(C)c3Cl)CC2)cc1	none
COc1ccc(-c2cn3c(C)c(C(=O)N4CCc5ccccc5C4)sc3n2)cc1	Nrf2 block 16µM
O=S(=O)(c1cccc(C(F)(F)F)c1)N1CCN(c2nc(-c3ccccc3)nc3ccccc23)CC1	Nrf2 block inconclusive (no result: Nrf2 activator)
Cc1cccn2cc(-c3cccc(NC(=O)C(C)C)c3)nc12	none
COc1ccc(-c2nnc(SCC(=O)NC3CCCC3)nc2-c2ccc(OC)c(OC)c2)cc1OC	none (no result: Nrf2 block)
COc1ccc(CCNC(=O)c2cccc(S(=O)(=O)N3CCCC3)c2)cc1OC	none
O=C(C1CCN(c2ncnc3c2nc2n3CCCCC2)CC1)N1CCN(c2ccc(F)cc2)CC1	Nrf2 block 18.4µM!
O=C(Nc1ccc(Cl)c(Cl)c1)Nc1ccc(N2CCCC2)c(S(=O)(=O)Nc2ccccc2Cl)c1	A549 tox inconclusive, Nrf2 block 13µM
CCOC(=O)c1c(NC(=O)CSc2cn(CCNC(=O)c3ccccc3OC)c3ccccc23)sc2c1CCC2	Pin1 inhibitor inconclusive
Cn1c(N)c(C(=O)COC(=O)c2cc(C(F)(F)F)nc3ccccc23)c(=O)n(Cc2ccccc2)c1=O	Nrf2 block 20.6µM
O=C1OCCC1Sc1nnc(-c2ccc(Cl)cc2Cl)o1 (stereo not given)	Nrf2 block 9.2µM
Cc1ccc(N(C)S(=O)(=O)c2cccc(C(=O)Nc3ccc(N4CCOCC4)cc3)c2)cc1	Nrf2 block inconclusive
CCCc1ccc(C2C3=C(CC(C)(C)CC3=O)NC3=C2C(=O)c2ccccc23)cc1 (stereo not given)	Pin1 inhibitor inconclusive, A549 tox inconclusive, Nrf2 block 8.2µM
COc1ccc(-c2nnc3n2N=C(c2ccccc2OC)CS3)c(OC)c1	none (no result: Nrf2 activator)
Cc1ccc(-c2[nH]ncc2CNCc2ccccc2)cc1	none (no result: Nrf2 activator)
COCCCNC(=O)CSc1nc(-c2ccccc2)[nH]c1-c1ccc(C)cc1	Nrf2 block inconclusive
O=S(=O)(c1ccc(F)cc1F)N1CCN(c2nc(-c3cccs3)nc3ccccc23)CC1	none (no result: Nrf2 activator)
Cc1cccc(-c2nnn3c2nc(NCCc2ccc(S(N)(=O)=O)cc2)c2cc(Cl)ccc23)c1	none
COc1ccc(CCNC(=O)c2ccc(-c3ccc([N+](=O)[O-])cc3)o2)cc1OC	Nrf2 block 25.9µM
Cc1ccc(S(=O)(=O)CCC(=O)N(CCCN2CCOCC2)c2nc3ccccc3s2)cc1	Nrf2 activator 13µM, Nrf2 block inconclusive
CCS(=O)(=O)c1nc(S(=O)(=O)c2ccc(Cl)cc2)c(N2CCC3(CC2)OCCO3)s1	Nrf2 activator 11.2µM
O=C(NNC(=O)c1ccc([N+](=O)[O-])cc1)c1ccc(Br)cc1	none
COc1cc(NS(=O)(=O)c2c(C)nc3sc(C)c(C)n3c2=O)cc(OC)c1	none
Cc1cccc(N2CCN(C(c3cccs3)c3nnnn3C(C)(C)C)CC2)c1C (stereo not given)	none
COc1ccc(S(=O)(=O)N2CCN(Cc3ccc4c(c3)OCO4)CC2)cc1OC	none
O=C(COC(=O)c1ccc2ncsc2c1)NC(=O)C1CCCCC1	Nrf2 block inconclusive (no result: Nrf2 activator)
Cc1cc(SCC(=O)N/N=C/c2ccccc2C(=O)O)c(C)cc1Br	none
COc1cc(OC)c(NC(=O)c2c(C)nn(-c3ccc(C)cc3)c2-n2cccc2)cc1Cl	none
C(C#CCCCCCCCCC[n+]1ccccc1)#CCCCCCCCCC[n+]1ccccc1	A549 tox inconclusive, Nrf2 block 11.6µM
CCCOc1ccc(C(=O)Nc2ccc(NC(=O)c3ccccc3)c(Br)c2)cc1	none
CN(c1ccccc1)S(=O)(=O)c1cccc(C(=O)Nc2ccc(N3CCOCC3)cc2)c1	Nrf2 block 15µM
CCc1nc(Nc2ccc(OC)c(OC)c2)c2nnn(Cc3ccccc3Cl)c2n1	A549 tox inconclusive, Nrf2 block 10µM
O=C(Nc1cccc(-c2nnc(-c3ccco3)o2)c1)c1ccccc1	Nrf2 block inconclusive
